# Measured values as given in PubChem BioAssay.
# Calls of active or inactive are those of the source. Unless noted, the rule behind the calls is not given here.
# Legend:
# [1] = system: Wnt5a (protein binding on small-molecule microarray); experiment: Wnt5a binders on small-molecule microarray, primary screen, biophysical, 635/667 nm fluorescence (AID 1142); conditions: 635 nm fluorescence, higher = more signal;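 note: fluorescence read at 667 nm with signal to noise per printed feature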
# [2] = cell viability in Huh7 cells, primary screen, cytotoxicity control for HCV replication inhibitor project, CellTiter-Glo luminescence, basal, 48 h (AID 1143); conditions: Huh7 HCV replicon, higher = more signal, called active from +8 up or from −8 down;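 note: Huh7 hepatoma cells carrying a hepatitis C replication reporter with no stimulus; test concentration not given here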
# [3] = P. aeruginosa biofilm formation inhibitors, primary screen, PAO1 strain, BacTiter-Glo luminescence, LB-PBS (AID 1144); conditions: 12 h, higher = more signal
# [4] = CREB reporter modulators without forskolin, primary screen, cell-based, PC12, CRE-LacZ reporter, unstimulated (AID 1145); conditions: no forskolin, luminescence, 4.5 h, higher = more signal, called active from +8 up or from −8 down
# [5] = CREB reporter modulators under forskolin, primary screen, cell-based, PC12, CRE-LacZ reporter, forskolin-stimulated (AID 1146); conditions: luminescence, 4.5 h, higher = more signal, called active from +8 up or from −8 down;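 note: PC12 cells with 6xCRE LacZ reporter stimulated by forskolin 10 µM; beta-galactosidase reporter signal reflecting CREB driven transcription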
# [6] = molecular target: Streptavidin (Streptomyces avidinii) (UniProt P22629); experiment: streptavidin binders on small-molecule microarray, primary screen, artefact control for SMM compound annotation, biophysical, 635/667 nm fluorescence (AID 1147); conditions: streptavidin binding, higher = more signal;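 note: signal reflects streptavidin binding to arrayed compounds as a control protein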
# [7] = small-molecule binders of probe aInhba, primary screen, biochemical, small-molecule microarray, 635/667 nm fluorescence (AID 1148); conditions: higher = more signal;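 note: score merges 667nm spot fluorescence with signal-to-noise for antibody binding to printed compounds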
# [8] = molecular target: Torsin-1A (Homo sapiens) (UniProt O14656); experiment: torsin A binders from cell lysate, primary screen, small-molecule microarray, wild-type, 635/667 nm (AID 1149); conditions: COS7 hTOR1A-WT lysate, 635 nm fluorescence, higher = more signal
# [9] = molecular target: Torsin-1A (Homo sapiens) (UniProt O14656); experiment: small-molecule binders of mutant TOR1A in lysate, primary screen, cell lysate, small-molecule microarray, COS7 lysate, 635/667 nm fluorescence (AID 1150); conditions: COS7 hTOR1A mutant lysate, 635 nm fluorescence, higher = more signal;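 note: score pools 667 nm emission and signal to noise measuring lysate protein binding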
# [10] = system: Sonic hedgehog protein (Shh); experiment: small-molecule binders of Shh protein, primary screen, biochemical, small-molecule microarray, 635/667 nm fluorescence (AID 1151); conditions: small-molecule microarray binding, 635 nm fluorescence; higher = more signal;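 note: Shh protein binding to compounds spotted on small-molecule microarray slides; score combines spot fluorescence intensity with signal-to-noise across triplicate slides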
# [11] = E. coli DRC41 culture turbidity changes, primary screen, E. coli filamentation inducer project, strain DRC41, OD650, 48 h (AID 1152);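 note: E. coli MC1000 strain DRC41 lacking acrAB efflux pump and sulA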; conditions: E. coli DRC41 (acrAB sulA), higher = more signal, called active from +8 up or from −8 down
# [12] = small-molecule binders of probe aLefty1, primary screen, biochemical, small-molecule microarray, 635/667 nm fluorescence (AID 1153); conditions: higher = more signal;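 note: score merges spot fluorescence with signal-to-noise ratio from the scanned slide images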
# [13] = PSAC antagonists in infected red cells, primary screen, cell-based, P. falciparum Indochina, OD700, 1 h (AID 1154); conditions: P. falciparum Indochina infected RBC osmotic lysis, higher = more signal, called active from +8 up or from −8 down
# [14] = PSAC antagonists in infected red cells, primary screen, cell-based, P. falciparum Indochina, OD700, 2 h (AID 1155);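 note: lysis reports solute entry through the parasite surface anion channel PSAC; channel blockers reduce lysis of infected cells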; conditions: P. falciparum Indochina infected erythrocytes, osmotic lysis OD700; higher = more signal, called active from +8 up or from −8 down
# [15] = osmotic lysis modulators in infected erythrocytes, primary screen, PSAC antagonist project, cell-based, P. falciparum Indochina, OD700, 3 h (AID 1156); conditions: higher = more signal, called active from +8 up or from −8 down
# [16] = PSAC antagonists in infected red cells, primary screen, cell-based, P. falciparum Indochina, OD700, 18 h (AID 1157); conditions: P. falciparum Indochina infected erythrocytes, osmotic lysis OD700, 18 h; higher = more signal, called active from +8 up or from −8 down
# [17] = modulators of S6 phosphorylation in cells, primary screen, cell-based, A549, cytoblot, luminescence, serum-stimulated (AID 1158); conditions: A549 phospho-S6 cytoblot, 5 h, higher = more signal;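 note: serum-stimulated A549 lung adenocarcinoma cells; signal is phosphorylated S6 detected by cytoblot immunostaining with HRP secondary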
# [18] = molecular target: NADPH oxidase 2 (Homo sapiens) (UniProt P04839); experiment: NOX2-dependent H2O2 signal modulators, primary screen, NOX inhibitor project, cell-based, HEK293-NOX2, PMA-stimulated, Amplex Red fluorescence (AID 1159); conditions: 45 min, higher = more signal, called active from +8 up or from −8 down; note: test concentration not given here
# [19] = molecular target: NADPH oxidase 4 (Homo sapiens) (UniProt Q9NPH5); experiment: NOX4-dependent H2O2 signal modulators, primary screen, NOX inhibitor project, cell-based, HEK293-NOX4, tetracycline-induced, Amplex Red fluorescence (AID 1160); conditions: 45 min, higher = more signal, called active from +8 up or from −8 down
# [20] = molecular target: NADPH oxidase 5 (Homo sapiens) (UniProt Q96PH1); experiment: NOX5-dependent H2O2 signal modulators, primary screen, NOX inhibitor project, cell-based, HEK293-NOX5, Amplex Red fluorescence (AID 1161); conditions: HEK293-NOX5, ionomycin, 45 min, higher = more signal
# Sequence of NADPH oxidase 5 (Homo sapiens) (Q96PH1 whole entry, looked up): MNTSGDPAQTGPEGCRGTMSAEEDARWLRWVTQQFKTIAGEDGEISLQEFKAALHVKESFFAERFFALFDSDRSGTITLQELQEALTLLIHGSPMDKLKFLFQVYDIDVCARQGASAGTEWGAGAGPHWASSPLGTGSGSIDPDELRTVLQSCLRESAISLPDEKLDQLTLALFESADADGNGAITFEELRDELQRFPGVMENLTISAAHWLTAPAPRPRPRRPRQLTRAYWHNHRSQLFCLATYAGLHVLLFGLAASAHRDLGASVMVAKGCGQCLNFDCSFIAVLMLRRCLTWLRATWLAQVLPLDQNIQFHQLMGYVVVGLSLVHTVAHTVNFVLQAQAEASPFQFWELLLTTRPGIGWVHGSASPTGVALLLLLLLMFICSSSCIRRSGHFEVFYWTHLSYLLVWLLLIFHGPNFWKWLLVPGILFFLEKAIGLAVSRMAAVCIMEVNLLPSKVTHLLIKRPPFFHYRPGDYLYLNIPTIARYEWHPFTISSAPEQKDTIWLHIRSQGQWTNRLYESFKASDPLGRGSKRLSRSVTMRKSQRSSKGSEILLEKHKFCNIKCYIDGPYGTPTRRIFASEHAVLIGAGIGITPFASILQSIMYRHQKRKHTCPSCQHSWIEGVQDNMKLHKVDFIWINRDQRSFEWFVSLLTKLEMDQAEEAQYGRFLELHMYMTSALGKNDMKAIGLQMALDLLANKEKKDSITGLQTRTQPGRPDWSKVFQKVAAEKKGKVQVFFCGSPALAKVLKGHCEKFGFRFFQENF
# Sequence of Torsin-1A (Homo sapiens) (O14656 whole entry, looked up): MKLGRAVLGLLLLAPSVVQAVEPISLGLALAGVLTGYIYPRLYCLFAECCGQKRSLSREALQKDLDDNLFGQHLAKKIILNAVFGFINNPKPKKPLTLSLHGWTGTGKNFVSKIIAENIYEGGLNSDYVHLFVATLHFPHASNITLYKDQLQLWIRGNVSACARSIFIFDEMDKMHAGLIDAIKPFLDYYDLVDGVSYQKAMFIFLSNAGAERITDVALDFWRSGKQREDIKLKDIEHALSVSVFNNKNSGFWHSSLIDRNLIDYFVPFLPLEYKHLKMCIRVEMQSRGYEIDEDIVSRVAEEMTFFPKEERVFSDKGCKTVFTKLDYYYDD
# Sequence of NADPH oxidase 4 (Homo sapiens) (Q9NPH5 whole entry, looked up): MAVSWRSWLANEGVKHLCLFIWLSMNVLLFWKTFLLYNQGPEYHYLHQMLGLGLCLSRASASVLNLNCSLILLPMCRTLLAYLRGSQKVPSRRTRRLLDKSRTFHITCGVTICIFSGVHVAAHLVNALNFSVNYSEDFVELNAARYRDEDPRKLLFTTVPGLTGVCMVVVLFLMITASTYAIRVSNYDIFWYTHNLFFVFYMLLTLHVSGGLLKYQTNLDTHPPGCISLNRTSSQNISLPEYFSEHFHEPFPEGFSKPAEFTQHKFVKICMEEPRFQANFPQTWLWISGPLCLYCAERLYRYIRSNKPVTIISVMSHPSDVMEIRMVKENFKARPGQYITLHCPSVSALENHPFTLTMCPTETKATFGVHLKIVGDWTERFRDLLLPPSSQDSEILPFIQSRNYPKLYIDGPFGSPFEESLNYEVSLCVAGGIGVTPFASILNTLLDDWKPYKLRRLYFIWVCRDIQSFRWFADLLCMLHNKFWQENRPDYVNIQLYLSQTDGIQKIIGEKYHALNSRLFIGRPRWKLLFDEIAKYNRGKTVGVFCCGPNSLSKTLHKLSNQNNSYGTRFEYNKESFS
# Sequence of Streptavidin (Streptomyces avidinii) (P22629 whole entry, looked up): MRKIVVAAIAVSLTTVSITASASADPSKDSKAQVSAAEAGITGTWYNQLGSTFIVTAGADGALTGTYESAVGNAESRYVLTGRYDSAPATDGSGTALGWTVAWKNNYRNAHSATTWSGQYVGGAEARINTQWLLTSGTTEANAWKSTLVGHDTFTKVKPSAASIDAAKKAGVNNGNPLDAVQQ
# Sequence of NADPH oxidase 2 (Homo sapiens) (P04839 whole entry, looked up): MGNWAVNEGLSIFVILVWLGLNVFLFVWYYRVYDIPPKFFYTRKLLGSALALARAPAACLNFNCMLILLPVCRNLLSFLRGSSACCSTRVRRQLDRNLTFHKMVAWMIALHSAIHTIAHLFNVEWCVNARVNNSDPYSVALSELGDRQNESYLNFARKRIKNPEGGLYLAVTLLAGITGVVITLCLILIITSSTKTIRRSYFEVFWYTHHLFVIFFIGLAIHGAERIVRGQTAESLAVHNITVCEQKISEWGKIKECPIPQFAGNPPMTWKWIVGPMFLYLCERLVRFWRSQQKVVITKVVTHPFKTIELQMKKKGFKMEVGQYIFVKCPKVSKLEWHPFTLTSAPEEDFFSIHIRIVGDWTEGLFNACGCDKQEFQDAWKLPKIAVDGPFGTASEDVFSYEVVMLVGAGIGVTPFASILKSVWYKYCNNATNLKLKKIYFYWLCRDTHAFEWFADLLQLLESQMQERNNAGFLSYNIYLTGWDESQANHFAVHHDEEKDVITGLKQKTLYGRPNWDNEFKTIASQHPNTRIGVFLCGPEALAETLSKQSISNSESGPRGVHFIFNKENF
Structure (SMILES),composite z-score [1],z-score [2],z-score [3],z-score [4],z-score [5],composite z-score [6],composite z-score [7],composite z-score [8],composite z-score [9],composite z-score [10],z-score [11],composite z-score [12],z-score [13],z-score [14],z-score [15],z-score [16],z-score [17],z-score [18],z-score [19],z-score [20]
CCN(CC)c1ccc(N2CC=CC34O[C@@H]5C=CCCOC(=O)C5[C@H]3C(=O)N(CCCO)[C@@H]4C2=O)cc1 (stereo not given in full),-0.0601,-2.8 (inactive),-0.657 (inactive),0.0605 (inactive),-1.14 (inactive),-0.619,0.0051,-0.143,-0.419,0.327,1.44 (inactive),-0.28,0.555 (inactive),-0.829 (inactive),-0.305 (inactive),-1.15 (inactive),1.09,-0.0899 (inactive),-1.23 (inactive),0.374
CCOC(=O)N1C(c2ccc(OCCCO)cc2)=NC(C(=O)OC)N1C(=O)OCC (stereo not given),0.506,-2.41 (inactive),-1.33 (inactive),0.139 (inactive),0.666 (inactive),0.829,0.0614,0.497,0.36,1.13,1.28 (inactive),0.371,20.5 (active),2.44 (inactive),0.873 (inactive),-1.07 (inactive),1.02,-1.43 (inactive),0.403 (inactive),0.203
Cc1ccc(S[C@]2(C(=O)NCC(C)C)CC(=O)N(Cc3ccccc3)[C@@H]2c2ccc(CO)cc2)cc1,-0.405,-1.13 (inactive),0.459 (inactive),-0.179 (inactive),0.98 (inactive),-0.987,-0.152,-0.258,-0.293,-1.45,-0.747 (inactive),0.171,2.36 (inactive),0.522 (inactive),-0.111 (inactive),0.451 (inactive),0.138,-0.336 (inactive),0.361 (inactive),0.499
[N-]=[N+]=NCc1ccccc1C[C@]1(C(=O)NCCN2CCOCC2)N=C(c2ccc(OCCCO)cc2)O[C@H]1c1ccccc1CN=[N+]=[N-],0.888,-6.14 (inactive),-1.12 (inactive),1.34 (inactive),-0.887 (inactive),0.803,0.0155,0.0892,0.938,1.45,1.26 (inactive),0.453,20.7 (active),3.07 (inactive),0.58 (inactive),0.669 (inactive),2.75,-4.56 (inactive),-2.27 (inactive),-1.27
CN1C(=O)C2C=CC(C(O)c3ccc(Br)cc3)N(Nc3ccccc3)C2C1=O (stereo not given),-0.323,1.06 (inactive),-0.595 (inactive),1.6 (inactive),0.127 (inactive),-0.524,-0.0523,0.24,0.828,-1.09,-0.506 (inactive),0.106,0.884 (inactive),0.708 (inactive),0.302 (inactive),0.826 (inactive),-0.595,-0.592 (inactive),-4.5 (inactive),-2.23
CN1C(=O)C2C=CC(C(O)c3ccccc3)N(NC(=O)OC(C)(C)C)C2C1=O (stereo not given),0.126,0.413 (inactive),0.316 (inactive),0.443 (inactive),0.955 (inactive),0.134,-0.128,-0.365,0.0838,-0.582,-1.18 (inactive),0.199,-0.0278 (inactive),0.519 (inactive),0.303 (inactive),1.25 (inactive),-1.04,-1.08 (inactive),-0.302 (inactive),-1.87
COc1ccc([Si](C)(C)[C@H]2[C@H](CC(=O)N3CCC[C@H]3CO)O[C@@]3(C(=O)N(c4ccccc4)c4ccccc43)[C@@H]2C)cc1,-0.154,-3.6 (inactive),0.355 (inactive),-0.636 (inactive),-0.38 (inactive),-0.124,-0.154,0.656,0.0932,1.23,3.01 (inactive),0.228,1.84 (inactive),-0.132 (inactive),-0.0926 (inactive),-0.284 (inactive),1.48,1.44 (inactive),1.46 (inactive),1.96
CCCC[C@@H]1C[C@H]1[C@@H](NC(=O)c1ccco1)c1ccccc1,-0.609,-2.87 (inactive),0.0548 (inactive),0.783 (inactive),-0.787 (inactive),-1.27,-0.258,-3.91,-1.3,-1.88,-2.76 (inactive),-0.168,4.64 (inactive),1.16 (inactive),0.747 (inactive),0.545 (inactive),-0.446,-1.42 (inactive),-2.53 (inactive),0.195
CC(C)[C@H]1COC(=O)N1C(=O)[C@H]1[C@@H](c2ccccc2)N(c2ccccc2)O[C@@H]1C,0.138,-0.917 (inactive),-1.33 (inactive),0.493 (inactive),-0.688 (inactive),0.465,-0.0989,0.167,0.624,0.506,1.46 (inactive),-0.147,0.744 (inactive),0.233 (inactive),-0.648 (inactive),0.206 (inactive),0.958,-0.515 (inactive),-0.138 (inactive),-2.5
